Only some compounds are listed: those with a hit (about 5.3% of all), similar ones and a draw of the others.
Sfp PPTase inh = Sfp phosphopantetheinyl transferase inhibition | Q9F4F7 | Biochemical Sfp PPTase activity, qHTS | Potency, µM, for inactives: largest response in the series, negative = inhibition, most hits filed as inhibitors | hit rate 3.5% among 310,000 | AID 1490;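 also: the enzyme is Sfp with the accession as filed and its product quenches rhodamine fluorescence; potency is read from the fitted curve at half-maximal effect; 0% = enzyme reaction without inhibitor and -100% = no enzyme wells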
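Sfp 15 nM + cpd, 15 min RT; start w/ rhodamine-CoA 5 uM, BHQ-2-YbbR 12.5 uM (final); 50 mM Hepes pH 7.6, 10 mM MgCl2, 0.01% NP-40, 0.01% BSA; read 525/598 nm at 0 and 30 min.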
Tau fibril FP = tau fibrillization inhibition (FP). Potency, µM (titrated, usually from 57.7 µM), inactives show at the top dose activity, negative = inhibition, hits mostly inhibitors. hit rate 0.39% among 280,000. P10636. K18 P301L tau heparin fibrillization, Alexa594 FP, 6 h; also: potency is read from the fitted curve at half-maximal effect; nearly all actives have a fitted effect of over 55% in size
Target sequence (P10636 561-689 P618L limits assumed): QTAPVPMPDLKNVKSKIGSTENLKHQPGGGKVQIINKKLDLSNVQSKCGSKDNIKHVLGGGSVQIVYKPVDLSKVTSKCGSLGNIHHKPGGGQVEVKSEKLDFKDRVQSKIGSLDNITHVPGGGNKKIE
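Heparin (20 uM) drove fibril formation of recombinant tau K18 P301L, 15 uM unlabeled with 0.24 uM Alexa 594 label, for 6 hr at 37 C in 100 mM sodium acetate pH 7. Fluorescence polarization (555/632 nm) read 1 hr after 30 uM ThT.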
Tau ThT inhib = inhibitors of human tau fibril formation, thioflavin T binding; AID 1460; hit rate 2.1% among 270,000; Potency, µM (series often up to 57.4 µM), for the others: top-dose activity, negative = inhibition, usual class: inhibitors; recombinant tau K18 P301L, heparin-induced fibrillization, ThT fluorescence; also: potency is read from the fitted curve at half-maximal effect; nearly all actives have a fitted effect of over 55% in size
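Tau K18 P301L fragment (15 uM unlabeled plus 0.24 uM Alexa 594-labeled) in 100 mM sodium acetate pH 7 with compound, fibrillization induced by 20 uM heparin for 6 hr at 37 C. Thioflavin T (30 uM) added, fluorescence read after 1 hr (ex 450, em 510 nm).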
Tau fluor cs = counter-screen for tau fibril formation inhibitors | Potency, µM (highest dose often 57.7 µM), inactives show top-dose activity change, negative = decrease | hit rate 0.93% among 280,000 | tau K18 P301L (four-repeat tau fragment) Alexa594 fluorescence, heparin fibrillization | AID 1463; also: potency is read from the fitted curve at half-maximal effect; nearly all actives have a fitted effect of over 55% in size
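Human K18 P301L tau (15 uM unlabeled plus 0.24 uM Alexa 594-labeled, final) in 100 mM sodium acetate pH 7 was mixed with compound and 20 uM heparin and incubated 6 hr at 37 C.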
FBPA coupling cs = inhibits coupling enzyme system, counter-screen for aldolase hits; coupling enzyme system counterscreen, AmpLite Red fluorescence; activity change, negative = inhibition, % at 58.2 µM, hits read low; hit rate 0.67% among 290,000; AID 2472; in the data active = activity change below about -30%
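Counterscreen lacking aldolase: glyceraldehyde-3-phosphate coupling-enzyme reagent preincubated 10 min at RT with compound (at 57.5 uM final), then substrate/coupling system with AmpLite Red added; fluorescence read at 525/598 nm after 20 min RT.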
KDM4E inh = blocks human JMJD2E demethylase activity; JMJD2E catalytic domain, FDH-coupled NADH fluorescence (FDH is formaldehyde dehydrogenase); Potency, µM (titrated, usually from 57.1 µM), for inactives: top-dose activity change, negative = inhibition, actives largely listed as inhibitors; hit rate 1.6% among 230,000; AID 2147; active = well fitted inhibition curve with a large enough effect, not every such curve was filed as active; inconclusive = small, poorly fitted or top-dose-only effect, or another doubt; inactive = no such curve, though single readings can be large or run the other way;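 also: potency is read from the fitted curve at half-maximal effect; 0% = wells with enzyme and -100% = buffer wells without enzyme; nearly all actives have a fitted effect of over 50% in size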
Target sequence (B2RXH2 1-337 limits assumed): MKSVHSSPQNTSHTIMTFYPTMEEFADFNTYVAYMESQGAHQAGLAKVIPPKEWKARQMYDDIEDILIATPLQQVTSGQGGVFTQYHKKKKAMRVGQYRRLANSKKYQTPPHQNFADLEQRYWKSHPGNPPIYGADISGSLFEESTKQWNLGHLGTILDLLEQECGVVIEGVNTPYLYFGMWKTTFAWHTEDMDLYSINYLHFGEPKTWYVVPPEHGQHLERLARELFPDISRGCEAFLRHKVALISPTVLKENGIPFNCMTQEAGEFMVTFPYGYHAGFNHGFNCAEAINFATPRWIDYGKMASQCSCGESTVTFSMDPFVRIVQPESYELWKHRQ
* hit, by the source's call; ? = inconclusive; / = not tested or not shown; [ ] = remark or other dose. Unless noted, calls follow the shape of the dose curve; as a rule, active = well fitted curve in the direction sought with a large enough effect; inconclusive = small, poorly fitted or top-dose-only effect, or another doubt; inactive = no such curve, though single readings can be large; an effect the other way counts as inactive or inconclusive. Unless noted, % is scaled to controls: 0 for no effect and ±100 for the full control effect.

SMILES | Sfp PPTase inh | Tau fibril FP | Tau ThT inhib | Tau fluor cs | FBPA coupling cs | KDM4E inh
O=C(O)c1cccc(NS(=O)(=O)c2ccc3c(c2)C(=O)c2ccccc2C3=O)c1 | -9.8% | 13.0% | ? | -17.6% | 4.0 | -0.3%
COC(=O)C1=C(C)N(CCCC(=O)O)C(=O)NC1c1cc2c(cc1[N+](=O)[O-])OCO2 (stereo unspecified) | 31.6µM* | -18.4% | ? | -25.5% | -9.1 | ?
CCCOc1ccc(NC(=O)CC2C(=O)N(c3cccc(C)c3)C(=O)N2CCc2ccncc2)cc1 (stereo unspecified) | / | 0.5% | -8.6% | -28.4% | / | /
CCC(C)(C)c1ccc(OCCCC[n+]2cccc(C)c2)c(C(C)(C)CC)c1 | 31.6µM* | 4.5% | ? | -10.4% | 0.1 | 4.8%
CC[C@@H]1C(c2cccc(C)c2)=NN(c2ccccc2)[C@H]1C(=O)N1CCOC1=O | 17.1% | 17.2%[81.3 µM] | -9.6%[81.4 µM] | ? | -3.1 | /
COc1ccc(NS(=O)(=O)c2ccc(N3CCCC3=O)cc2)cn1 | 16.4% | 10.4% | -3.6% | 0.9% | -2.9 | -3.3%
CCOc1ccc(NC(=S)NCc2ccc3[nH]c(C)cc3c2)cc1 | -13.0% | ? | ? | 20µM*[quencher] | -0.8 | -7.0%
O=C1C[C@H](c2ccc(-c3ccccc3)cc2)N1S(=O)(=O)c1ccccc1[N+](=O)[O-] | 9.8% | / | / | / | 16.2 | /
CCCCCC(O)c1ccc([C@H]2CCC(=O)[C@@H]2CCCCCCC(=O)O)cc1 (stereo partly specified) | 2.6% | / | / | / | 6.2 | /
CC[C@H](NC(C)C)[C@H](O)c1ccc(O)c(O)c1 | -16.7% | / | / | / | -35.6* | 11.2µM*
O=C(/C=C/c1ccccc1)c1ccc(O)cc1O | -13.2% | ? | ? | -25.0% | 4.3 | ?
CC(C)(C)NC(=O)C(c1ccncc1)N(C(=O)Cn1nnc(-c2ccc(F)cc2)n1)c1ccccc1 (stereo unspecified) | 20µM* | 11.1%[2.34 µM] | 6.8% | -6.2%[2.34 µM] | -9.1 | -3.9%
Cc1ccc2nc(/C(C#N)=C\c3ccc(N4CCOCC4)o3)[nH]c2c1 | -3.7% | ? | 12.6µM* | ? | 0.0 | -6.2%
O=C(Nc1ccc(-c2nc3ccccc3s2)c(O)c1)c1ccc(Br)cc1 | / | -14.4% | ? | -3.7% | / | /
CCOc1ccc(C2NC(=O)C(C#N)=C(S)N2c2ccc(C)cc2)cc1OC (stereo unspecified) | 44.7µM* | ? | 31.6µM* | -23.8% | 7.4 | -3.4%
CC(C)OCC(O)CCc1n[nH]c(=S)n1-c1ccccc1 (stereo unspecified) | 79.4µM* | 2.7% | -4.1% | -2.2% | 0.6 | 2.8%
C[C@@H]1C[C@H](OC(=O)[C@@H](O)c2ccccc2)CC(C)(C)N1C | 25.8% | / | / | / | 2.1 | 8.2%[25.5 µM]
CC1(C)Cc2ccccc2C(NNC(=O)c2ccccc2)=N1 | 8.5% | -2.0% | -5.0% | -9.2% | 0.4 | 2.0%
COc1cc(C)ccc1OCCSc1nnc(-c2ccc(C)cc2)o1 | / | -3.8% | ? | -13.4% | / | /
CC1(C)OC[C@@H]2O[C@@]3(C(=O)O)OC(C)(C)O[C@@H]3[C@@H]2O1 | -1.3% | / | / | / | / | /
CCC(=O)Nc1ccc(Nc2nc(C)c([N+](=O)[O-])c(Nc3ccc(NC(=O)CC)cc3)n2)cc1 | 5.6% | ? | 28.2µM* | -28.1% | -10.4 | -5.0%
Nc1ccc2[nH]ncc2c1 | 25.1% | ? | ? | -29.4% | -41.9* | ?
Cc1ccc(CN(Cc2cccnc2)C(=O)CN2C(=O)COc3ccccc32)o1 | 28.2µM* | -6.5% | ? | -6.2% | 1.7 | 1.0%
COc1cc(NC(=O)N2CCN(c3cc(-c4noc(C)n4)ccc3C)CC2)cc(OC)c1OC | / | ? | -6.2% | -21.3% | / | /
Nc1c(S(=O)(=O)O)cc(Nc2ccc(Cl)cc2)c2c1C(=O)c1ccccc1C2=O | 15.8µM* | / | / | / | -3.5 | /

From PubChem BioAssay
